Hits are enriched below; roughly 19% of the tested compounds scored in any of these assays.
TDP1 cell CPT = qHTS for Inhibitors of human tyrosyl-DNA phosphodiesterase 1 (TDP1): qHTS in cells in presence of CPT | chicken DT40 Tdp1-/-;hTDP1 cells + 20 nM CPT, ATP luminescence, 48 h | Potency, µM (series often up to 46.2 µM), without a hit: top-dose activity change, negative = growth inhibition, usual class: inhibitors | 420,000 tested, 12% active | AID 686979, 2013; note: potency is the fitted concentration of half-maximal effect; nearly all actives have a fitted effect of over 55% in size
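Chicken DT40 Tdp1-/- cells complemented with human TDP1, 400 cells/well, exposed to compounds plus 20 nM camptothecin for at least 48 h at 37 C; viability read as ATP content by CellTiter-Glo luminescence.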
ELG1 DNA repair = qHTS screen for small molecules that inhibit ELG1-dependent DNA repair in human embryonic kidney (HEK293T) cells expressing luciferase-tagged ELG1 | HEK293T ELG1-luciferase reporter, luminescence, 16 h; DNA damage induced by 5-fluorouridine | Potency, µM (titrated, usually from 46.1 µM), for inactives: top-dose activity change, negative = inhibition, usual class: inhibitors | 330,000 tested, 2.3% active | AID 504467, 2011; note: potency is the fitted concentration of half-maximal effect; nearly all actives have a fitted effect of over 55% in size
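Reporter activity after DNA damage by 5-fluorouridine is monitored. Compound-treated cells incubate 16 hr at 37 °C, then ONE-Glo is added for 30 min before luminescence reading.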
IL1B secr inh = qHTS for Inhibitors of Inflammasome Signaling: IL-1-beta AlphaLISA Primary Screen; THP-1 LPS/ATP IL-1B secretion, AlphaLISA, 16 h; stronger effect = lower value; activity change, % at 57.5 µM; 360,000 tested, 4.7% active; AID 743279, 2014; in the data active = activity change below about -50%; inconclusive = mostly about -30% to -49%
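Secreted IL-1B measured by AlphaLISA bead assay after 16 h compound exposure of THP-1 cells; compounds (final up to 57.5 uM) added 1 h before LPS (250 ng/mL) and ATP (1.25 mM) stimulation; lower signal means less secretion.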
TDP1 cell noCPT = qHTS for Inhibitors of human tyrosyl-DNA phosphodiesterase 1 (TDP1): qHTS in cells in absence of CPT | DT40 Tdp1-/- hTDP1 cells, no CPT, ATP luminescence, 48 h | Potency, µM (doses to about 46.2 µM), for inactives: at the top dose activity change, negative = growth inhibition, most hits filed as inhibitors | 420,000 tested, 15% active | AID 686978, 2013; note: potency is the fitted concentration of half-maximal effect; nearly all actives have a fitted effect of over 55% in size
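A cellular qHTS used chicken DT40 cells lacking endogenous Tdp1 but carrying stably transfected human TDP1. Compounds were applied without camptothecin, and cell growth kinetics were judged by ATP-dependent luminescence after ≥48 hr.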
Giardia killer = Small Molecules that selectively kill Giardia lamblia: qHTS; 340,000 tested, 0.15% active; Giardia lamblia trophozoite viability; activity change, % at 7.66 µM, hits read low; in the data active = activity change below about -80%; inconclusive = between about -30% and that limit;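 note: parasites exposed to compound for two days anaerobically before the ATP read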
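Trophozoites 100 cells/well + cpd; 48 hrs, 37 deg C, anaerobic. ATPLite 1-Step added, 15-30 min RT, luminescence read (ATP-based viability).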
TDP1 block = qHTS Assay for Inhibitors of Tyrosyl-DNA Phosphodiesterase (TDP1); recombinant TDP1, AlphaScreen DNA substrate cleavage; Potency, µM (series often up to 130 µM), for inactives: top-dose activity change, negative = inhibition, hits mostly inhibitors; 350,000 tested, 0.28% active; AID 485290, 2010; note: potency is the fitted concentration of half-maximal effect; nearly all actives have a fitted effect of over 40% in size
Target sequence (Q9NUW8 whole entry, looked up): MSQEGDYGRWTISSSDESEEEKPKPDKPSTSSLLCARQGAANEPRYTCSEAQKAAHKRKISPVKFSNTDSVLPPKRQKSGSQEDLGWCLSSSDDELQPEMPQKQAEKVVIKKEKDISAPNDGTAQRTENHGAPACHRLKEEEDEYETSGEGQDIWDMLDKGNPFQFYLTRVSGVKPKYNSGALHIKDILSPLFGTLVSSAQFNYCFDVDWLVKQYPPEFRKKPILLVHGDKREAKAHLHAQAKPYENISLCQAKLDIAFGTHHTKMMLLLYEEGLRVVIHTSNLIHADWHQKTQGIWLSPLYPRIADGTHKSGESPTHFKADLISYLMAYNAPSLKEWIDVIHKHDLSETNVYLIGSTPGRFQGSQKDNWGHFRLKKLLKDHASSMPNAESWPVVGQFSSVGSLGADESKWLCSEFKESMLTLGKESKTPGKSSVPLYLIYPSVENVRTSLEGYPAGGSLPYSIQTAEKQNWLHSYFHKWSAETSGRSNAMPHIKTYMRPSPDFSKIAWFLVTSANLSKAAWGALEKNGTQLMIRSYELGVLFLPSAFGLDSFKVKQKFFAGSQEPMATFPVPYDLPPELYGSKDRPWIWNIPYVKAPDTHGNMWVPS
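Tdp1 1 nM final; 15 min RT w/ cpd; substrate 15 nM, 5 min; beads 10 ug/ml, 10 min; AlphaScreen read. Neg ctrl: no enzyme.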
* marks the source's active call; other numbers are inactive results; i = inactive; ? = inconclusive; . = not tested or not shown; [ ] = dose if it differs, or a comment. Unless noted, calls come from the whole dose curve; as a rule, active = well fitted curve in the direction sought with a large enough effect; inconclusive = small, poorly fitted or top-dose-only effect, or another doubt; inactive = no such curve, though single readings can be large; an effect the other way counts as inactive or inconclusive. % is set by controls: 0 for no effect and ±100 for the full control effect.

SMILES	TDP1 cell CPT	ELG1 DNA repair	IL1B secr inh	TDP1 cell noCPT	Giardia killer	TDP1 block
COc1ccccc1N1CCN(c2ccc(-c3nc(-c4ccccc4)no3)cc2[N+](=O)[O-])CC1	11.6µM*	.	.	9.2µM*	.	5.7%
CCOC(=O)c1ccc(Nc2ccc(C(C)=O)cc2)cc1	?	.	0.0	?	.	.
CC(C)NC(=S)N1CCN(S(=O)(=O)c2cccc(C(F)(F)F)c2)CC1	-18.3%	4.8%	11.0	?	73.6	4.2%
Cc1cc2cc(CNC(=O)Cc3ccc([N+](=O)[O-])cc3)ccc2n1C	-6.7%	-0.4%	11.6	-14.0%	17.2	4.7%
Cc1cc2cc(CNC(=O)c3ccc(Br)o3)ccc2[nH]1	?	2.2%	-14.8	?	4.2	.
COc1ccc(/C=C/c2nc(C#N)c(NCCc3ccccc3)o2)cc1OC	?	.	.	?	.	4.7%
CCOc1ccc(S(=O)(=O)Nc2cccc(C(=O)N(C)CC(=O)Nc3ccc(OC)cc3)c2)cc1	-25.7%	.	5.2	-29.8%	-1.1	.
Cc1ccc(S(=O)(=O)NC(=O)Nc2ccc(Cl)cn2)cc1	5.3%	9.0%	-9.5	-5.5%	6.3	0.0%
O=C(CSc1ccc2nnc(CCNC(=O)c3ccc(F)cc3)n2n1)NCc1ccco1	9.7%	-4.4%	i	11.5%	-13.1	-15.3%
COc1ccc(CNc2nc(SCc3cc(=O)n4cc(Cl)ccc4n3)nc3ccccc23)cc1	13µM*	?	18.6	20.6µM*	-13.8	5.5%
Cc1cc(C)c(C#N)c(Nc2ccc3c(c2)OCCO3)n1	6.7%	-1.2%	12.1	?	2.5	1.3%
O=C(Cc1cccc(NC(=O)C2CCCN(C(=O)C3CCCC3)C2)c1)Nc1ccc(C(=O)N2CCOCC2)cc1 (configuration not stated)	16.4µM*	.	-24.9	?	2.0	.
CCN(CC)C(=O)C1CCN(Cc2cccc(OCc3ccccc3)c2)CC1	-21.8%	?	-16.3	?	-0.8	-5.0%
N#Cc1ccccc1C[C@H](N)C(=O)NC[C@H]1O[C@@H](n2ccc(N)nc2=O)[C@H](O)[C@@H]1O	9.1%	.	-19.9	-16.5%	.	.
Clc1cc(Cl)cc(Nc2ncn[nH]2)c1	0.3%	-4.7%	8.0	-3.7%	-3.9	3.2%
NC(c1ccccc1)c1csc(NC(=O)NCC2CCCCC2)n1 (configuration not stated)	-84.1%	.	-19.5	-76.3%	.	.
CCOc1ccc(OCC)c(NC(=O)CSc2nc3c(c(=O)n(C)c(=O)n3C)n2C)c1	.	3.9%	.	.	.	2.0%
C/C=C/c1ccc(OCC(=O)Nc2cc(Cl)ccc2-n2cncn2)c(OC)c1	?	?	-19.5	?	-0.6	.
CCOC(=O)C1(C)C=C(Nc2cccc(C)c2)C(=O)N1c1ccccc1 (configuration not stated)	?	.	.	18.4µM*	.	.
COc1ccc(NS(=O)(=O)c2cccc(C(=O)N3CCN(C(=O)c4ccco4)CC3)c2)cc1	9.2µM*	?	41.0	-27.1%	16.7	-0.9%
Cc1cccc(CN2CCN(C3CN(Cc4cn(Cc5cccc(Cl)c5)nn4)S(=O)(=O)C3)CC2)c1 (configuration not stated)	18.4µM*	.	4.2	14.6µM*	.	.
NC1=NC[C@H](Cc2ccccc2)N1CCc1cc(C(F)(F)F)cc(C(F)(F)F)c1	23.1µM*	-1.5%	-27.4	14.6µM*	4.0	1.2%
CCOC(=O)c1cnc2c(OC)cccc2c1N1CCN(c2ccccn2)CC1	?	?	-53.2*	16.4µM*	1.6	4.9%
CCNC(=O)C1CCCN(Cc2ccc(OCc3ccccc3)cc2)CC1 (configuration not stated)	18.4µM*	.	-5.6	7.31µM*	.	.
Oc1c(Br)cc(Br)cc1CNn1cnnc1	-9.1%	-1.1%	16.4	-22.3%	7.3	3.8%
SMILES	TDP1 cell CPT	ELG1 DNA repair	IL1B secr inh	TDP1 cell noCPT	Giardia killer	TDP1 block
COc1ccccc1CNC(=O)c1cc2cccc3c2n1CCS3	18.4µM*	.	.	?	.	2.8%
CCOC(=O)C1CCCN(c2nc3ccccc3nc2C(C#N)C(=O)NCc2ccccc2)C1 (configuration not stated)	?	-29.2%	-5.2	9.2µM*	-14.1	2.6%
CCCn1c2ccccc2c2nnc(SCC(=O)Nc3cc(C)on3)nc21	-19.1%	?	-6.1	?	-11.0	9.5%
CCCCCCSc1ccc(-c2nc3ccc(C)cn3c2NC2CCCCC2)cc1	16.4µM*	4.4%	-19.9	18.4µM*	-10.3	-0.1%
Cc1ccccc1CC1(CO)CCCN(C(=O)c2ccc3ncccc3c2)C1 (configuration not stated)	6.51µM*	14.6%	26.9	14.6µM*	10.7	4.8%
CCc1nc2cc(C(=O)N(C)CC3CCCN(C)C3)cc(NC(=O)c3ccccc3OC)c2n1C (configuration not stated)	-1.8%	.	.	-7.3%	.	.
CCCC(=O)N1CCN(c2nc3ccc(Br)cc3s2)CC1	?	?	-22.9	-102.9%	-28.0	-0.1%
O=C1/C(=C/c2ccncc2)Oc2cc(OS(=O)(=O)c3ccccc3)ccc21	?	?	180.5	11.6µM*	1.0	8.3%
CC1(C)CC(Nc2ccc(C(F)(F)F)cc2[N+](=O)[O-])CC(C)(C)N1	-21.4%	3.1%	-51.7*	?	-3.5	0.0%
O=C(c1cc(-c2cccc(O)c2)on1)N1CCN(C(c2ccccc2)c2ccccc2)CC1	20.6µM*	-6.5%	-53.2*	13µM*	12.9	5.2%
Cc1cc(/C=C2\Sc3ccccc3N2C)cc(C)[n+]1CC1CCCO1 (configuration not stated)	0.0082µM*	?	-101.5*	0.0259µM*	-10.3	0.0%
Cc1cccc(Oc2ccc3c(c2)Oc2ccccc2NC3=O)c1	16.4µM*	.	.	?	.	.
Cc1ccc(S(=O)(=O)Nc2ccccc2C(O)c2ccccc2)cc1 (configuration not stated)	?	?	-6.7	18.4µM*	-3.2	.
COc1cc(/C=C2/SC(=S)N(CCC(=O)Nc3ccc(C(=O)O)cc3)C2=O)cc(OC)c1OC	9.2%	2.8%	?	12.9%	36.8	5.5%
COc1cccc(CC2(CO)CCCN(Cc3c(C)cc(C)cc3-n3cccn3)C2)c1 (configuration not stated)	20.6µM*	-13.8%	-9.9	14.6µM*	5.8	.
C=C(C(=O)O)[C@@H]1CC[C@@]2(C)CCC[C@](C)(O)[C@@H]2C1	-5.0%[9.04 µM]	.	.	-6.0%[9.04 µM]	.	0.6%
Cn1c(SCC(=O)NCc2ccc(F)cc2)nc2c([nH]c3ccccc32)c1=O	.	-5.2%	.	.	.	4.3%

Source: PubChem (National Center for Advancing Translational Sciences (NCATS))
